According to PubChem BioAssay (EPA / NIEHS):
The source holds several records for some structures; these can differ, active in one and inactive in another. Active and inactive are the calls of the source. How the source made its calls: active means hit-call score of the fitted dose curve at least 0.9, where 1 is the maximum; inactive means score below 0.9.

Key:
Details in all cases: mRNA level, 48 h; actives raise or lower the signal
[1] = read-out: Bcl-2 (BID) gene, BID (gene 637); experiment: LTEA_HepaRG_BID: Life Technologies and Expression Analysis (LTEA) Assay for Bcl-2 (BID) gene using HepaRG (AID 2283476)
Procedure, shortened: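 Gene expression by qRT-PCR in HepaRG cells after 48 h exposure, duplicate wells, eight half-log concentrations topping at 100 uM in 0.5% DMSO. Normalized to ACTB, GAPDH, POLR2A; bidirectional fitting relative to DMSO.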

[2] = read-out: Caspase-3 (Homo sapiens) (UniProt P42574); experiment: LTEA_HepaRG_CASP3: Life Technologies and Expression Analysis (LTEA) Assay for cysteine-aspartic acid protease (CASP3) using HepaRG (AID 2283477)
Procedure, shortened: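 Read-out is CASP3 mRNA level by TaqMan qRT-PCR in human HepaRG cells after 48 h chemical exposure. Eight half-log concentrations topping at 100 uM were tested in 0.5% DMSO; gain or loss was fitted relative to DMSO.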

[3] = read-out: Cytochrome P450 (CYP24A1), CYP24A1 (gene 1591); experiment: LTEA_HepaRG_CYP24A1: Life Technologies and Expression Analysis (LTEA) Assay for Cytochrome P450 (CYP24A1) using HepaRG (AID 2283478)
Procedure, shortened: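 HepaRG, 48 h chemical exposure, 8-pt half-log CRC from 100 uM, 0.5% DMSO vehicle, duplicates. Endpoint: CYP24A1 mRNA by Fluidigm TaqMan qRT-PCR, normalized ACTB/GAPDH/POLR2A; gain/loss fit vs DMSO.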

[4] = read-out: Cytochrome P450 (CYP1A2), CYP1A2 (gene 1544); experiment: LTEA_HepaRG_CYP1A2: Life Technologies and Expression Analysis (LTEA) Assay for Cytochrome P450 (CYP1A2) using HepaRG (AID 2283479)
Procedure, shortened: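 CYP1A2 transcript induction or loss, quantified by Fluidigm qRT-PCR against three housekeeping genes, was fitted bidirectionally against 0.5% DMSO controls. Human HepaRG cells received eight half-log concentrations from 100 uM over 48 h.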

[5] = read-out: cysteine-aspartic acid protease (CASP8), CASP8 (gene 841); experiment: LTEA_HepaRG_CASP8: Life Technologies and Expression Analysis (LTEA) Assay for cysteine-aspartic acid protease (CASP8) using HepaRG (AID 2283480)
Procedure, shortened: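 Differentiated human HepaRG cells, plated 48 h then switched to serum-free induction medium, were exposed in duplicate for 48 h to 8 half-log concentrations up to 100 uM in 0.5% DMSO. CASP8 mRNA was quantified by qRT-PCR, normalized to ACTB/GAPDH/POLR2A.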

[6] = read-out: Cytochrome P450 (CYP2B6), CYP2B6 (gene 1555); experiment: LTEA_HepaRG_CYP2B6: Life Technologies and Expression Analysis (LTEA) Assay for Cytochrome P450 (CYP2B6) using HepaRG (AID 2283481)
Procedure, shortened: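 HepaRG cells plated 48 h, switched to serum-free induction medium, then dosed 48 h (8 points, half-log from 100 uM, 0.5% DMSO). RNA isolated; CYP2B6 expression measured by qRT-PCR; gain or loss fitted relative to DMSO.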

[7] = read-out: Cytochrome P450 2C19 (Homo sapiens) (UniProt P33261); experiment: LTEA_HepaRG_CYP2C19: Life Technologies and Expression Analysis (LTEA) Assay for CYP2C19 using HepaRG (AID 2283482)
Procedure, shortened: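 Transcript levels of CYP2C19 were quantified by qRT-PCR after HepaRG cells were treated for 48 hours with test chemicals up to 100 uM (eight half-log concentrations, 0.5% DMSO vehicle). Gain or loss of signal was fitted relative to DMSO.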

[8] = read-out: CYP2C8 (gene 1558); experiment: LTEA_HepaRG_CYP2C8: Life Technologies and Expression Analysis (LTEA) Assay for CYP2C8 using HepaRG (AID 2283483)
Procedure, shortened: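 Differentiated human HepaRG cells were exposed for 48 h in serum-free induction medium to eight half-log concentrations up to 100 uM in 0.5% DMSO, in duplicate. CYP2C8 mRNA was measured by TaqMan qRT-PCR, normalized to ACTB, GAPDH and POLR2A, and fitted bidirectionally against DMSO.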

[9] = read-out: CYP2E1 (gene 1571); experiment: LTEA_HepaRG_CYP2E1: Life Technologies and Expression Analysis (LTEA) Assay for CYP2E1 using HepaRG (AID 2283485)
Procedure, shortened: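 HepaRG cells, plated 48 h, then exposed 48 h in serum-free induction medium to eight half-log concentrations from 100 uM in 0.5% DMSO, duplicate. CYP2E1 mRNA by qRT-PCR, normalized to ACTB/GAPDH/POLR2A; bidirectional fit versus DMSO.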

[10] = read-out: CYP4A11 (gene 1579); experiment: LTEA_HepaRG_CYP4A11: Life Technologies and Expression Analysis (LTEA) Assay for CYP4A11 using HepaRG (AID 2283486)
Procedure, shortened: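 HepaRG, 48 h chem exposure, 8 conc (100 uM top, half-log), 0.5% DMSO vehicle; qRT-PCR readout, housekeeping-gene normalized; bidirectional curve fit vs DMSO baseline.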

[11] = read-out: Cytochrome P450 3A4 (Homo sapiens) (UniProt P08684); experiment: LTEA_HepaRG_CYP3A4: Life Technologies and Expression Analysis (LTEA) Assay for CYP3A4 using HepaRG (AID 2283487)
Procedure, shortened: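 Differentiated HepaRG cells in serum-free induction medium exposed in duplicate for 48 h to 8 half-log concentrations up to 100 uM in 0.5% DMSO. CYP3A4 mRNA measured by qRT-PCR normalized to ACTB, GAPDH and POLR2A; bidirectional fit versus DMSO.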

[12] = read-out: Pro-epidermal growth factor (Homo sapiens) (UniProt P01133); experiment: LTEA_HepaRG_EGF: Life Technologies and Expression Analysis (LTEA) Assay for Epidermal growth factor (EGF) using HepaRG (AID 2283489)
Procedure, shortened: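 HepaRG, 48 h dosing, 100 uM top, half-log x8, 0.5% DMSO. Readout: TaqMan qRT-PCR (Fluidigm array), housekeeping-normalized. Gain or loss of signal fit vs DMSO.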

[13] = read-out: Early growth response protein 1 (EGR1) transcription factor, EGR1 (gene 1958); experiment: LTEA_HepaRG_EGR1: Life Technologies and Expression Analysis (LTEA) Assay for Early growth response protein 1 (EGR1) transcription factor using HepaRG (AID 2283490)
Procedure, shortened: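 Differentiated human HepaRG cells in serum-free induction medium were exposed in duplicate for 48 h to eight concentrations (top 100 uM, half-log steps) in 0.5% DMSO. EGR1 mRNA was quantified by qRT-PCR, normalized to ACTB, GAPDH and POLR2A, and fitted bidirectionally versus DMSO.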

[14] = read-out: Ezrin (EZR), EZR (gene 7430); experiment: LTEA_HepaRG_EZR: Life Technologies and Expression Analysis (LTEA) Assay for Ezrin (EZR) using HepaRG (AID 2283491)
Procedure, shortened: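 Differentiated human HepaRG cells, 48 h after plating, were exposed in serum-free induction medium for 48 hours to eight half-log concentrations up to 100 uM in 0.5% DMSO. EZR mRNA was measured by TaqMan qRT-PCR, normalized to ACTB, GAPDH and POLR2A, and fitted bidirectionally against DMSO.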

[15] = read-out: Cytochrome P450 3A7 (Homo sapiens) (UniProt P24462); experiment: LTEA_HepaRG_CYP3A7: Life Technologies and Expression Analysis (LTEA) Assay for CYP3A7 using HepaRG (AID 2283492)
Procedure, shortened: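 Human HepaRG liver cells, 48 h post-plating, switched to serum-free induction medium and exposed in duplicate for 48 h. Dosing: 100 uM top, half-log dilutions, 8 points, 0.5% DMSO vehicle. Read-out: CYP3A7 mRNA, gain or loss fitted against DMSO baseline.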

[16] = read-out: CYP3A5 (gene 1577); experiment: LTEA_HepaRG_CYP3A5: Life Technologies and Expression Analysis (LTEA) Assay for CYP3A5 using HepaRG (AID 2283493)
Procedure, shortened: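 HepaRG cells, plated 48 h then in serum-free induction medium, dosed in duplicate for 48 h with eight half-log concentrations up to 100 uM in 0.5% DMSO. Gene mRNA by Fluidigm TaqMan qRT-PCR, normalized to ACTB, GAPDH, POLR2A.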

[17] = read-out: Fatty Acid-Binding Protein 1 (FABP1), FABP1 (gene 2168); experiment: LTEA_HepaRG_FABP1: Life Technologies and Expression Analysis (LTEA) Assay for Fatty Acid-Binding Protein 1 (FABP1) using HepaRG (AID 2283494)
Procedure, shortened: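 Differentiated human HepaRG cells were exposed in duplicate for 48 h in serum-free induction medium to 8-point half-log concentration series topping at 100 uM in 0.5% DMSO. FABP1 mRNA measured by TaqMan qRT-PCR, normalized to ACTB/GAPDH/POLR2A; bidirectional fit versus DMSO.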

[18] = read-out: Cytochrome P450 4A22 (Homo sapiens) (UniProt Q5TCH4); experiment: LTEA_HepaRG_CYP4A22: Life Technologies and Expression Analysis (LTEA) Assay for Cytochrome P450 4A22 (CYP4A22) using HepaRG (AID 2283495)
Procedure, shortened: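 Readout is CYP4A22 transcript induction or loss, quantified by qRT-PCR and normalized to ACTB, GAPDH and POLR2A. Human HepaRG cells receive test chemicals for 48 h at eight half-log concentrations from 100 uM in 0.5% DMSO.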

[19] = read-out: DNA damage-inducible transcript 3 (DDIT3), DDIT3 (gene 1649); experiment: LTEA_HepaRG_DDIT3: Life Technologies and Expression Analysis (LTEA) Assay for DNA damage-inducible transcript 3 (DDIT3) using HepaRG (AID 2283488)
Procedure, shortened: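 HepaRG cells, 48 h after plating, exposed 48 h in serum-free induction medium to 8 half-log concentrations up to 100 uM in 0.5% DMSO, in duplicate. DDIT3 mRNA measured by TaqMan qRT-PCR, normalized to ACTB, GAPDH and POLR2A. Fitted bidirectionally against DMSO.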

[20] = read-out: CYP2C9 (gene 1559); experiment: LTEA_HepaRG_CYP2C9: Life Technologies and Expression Analysis (LTEA) Assay for CYP2C9 using HepaRG (AID 2283484)
Procedure, shortened: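 Differentiated human HepaRG cells were exposed 48 h in serum-free induction medium to eight half-log concentrations up to 100 uM in 0.5% DMSO. CYP2C9 mRNA was measured by qRT-PCR, normalized to ACTB, GAPDH and POLR2A, and fitted bidirectionally against DMSO.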

Measured: AC50

Sequence of Cytochrome P450 2C19 (Homo sapiens) (P33261 whole entry, looked up): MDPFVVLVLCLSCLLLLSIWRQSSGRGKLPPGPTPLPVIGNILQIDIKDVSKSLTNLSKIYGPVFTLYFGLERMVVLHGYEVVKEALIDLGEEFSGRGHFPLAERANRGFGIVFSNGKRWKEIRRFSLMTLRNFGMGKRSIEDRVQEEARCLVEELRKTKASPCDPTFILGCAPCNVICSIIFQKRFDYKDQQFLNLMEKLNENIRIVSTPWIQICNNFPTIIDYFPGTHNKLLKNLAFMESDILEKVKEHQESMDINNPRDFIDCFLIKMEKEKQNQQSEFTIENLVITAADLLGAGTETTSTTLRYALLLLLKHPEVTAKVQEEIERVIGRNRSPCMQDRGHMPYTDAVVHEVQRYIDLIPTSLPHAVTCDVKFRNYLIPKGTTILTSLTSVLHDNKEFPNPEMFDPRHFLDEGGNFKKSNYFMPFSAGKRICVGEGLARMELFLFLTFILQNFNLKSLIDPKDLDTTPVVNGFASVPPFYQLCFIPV
Sequence of Caspase-3 (Homo sapiens) (P42574 whole entry, looked up): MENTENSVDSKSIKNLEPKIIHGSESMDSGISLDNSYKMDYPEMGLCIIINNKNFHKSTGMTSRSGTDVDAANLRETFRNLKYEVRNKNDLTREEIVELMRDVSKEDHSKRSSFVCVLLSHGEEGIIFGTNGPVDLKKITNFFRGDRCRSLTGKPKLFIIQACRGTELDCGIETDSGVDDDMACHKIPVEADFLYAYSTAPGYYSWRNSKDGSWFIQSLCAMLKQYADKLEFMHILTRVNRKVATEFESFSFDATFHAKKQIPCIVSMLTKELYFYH
Sequence of Cytochrome P450 3A4 (Homo sapiens) (P08684 whole entry, looked up): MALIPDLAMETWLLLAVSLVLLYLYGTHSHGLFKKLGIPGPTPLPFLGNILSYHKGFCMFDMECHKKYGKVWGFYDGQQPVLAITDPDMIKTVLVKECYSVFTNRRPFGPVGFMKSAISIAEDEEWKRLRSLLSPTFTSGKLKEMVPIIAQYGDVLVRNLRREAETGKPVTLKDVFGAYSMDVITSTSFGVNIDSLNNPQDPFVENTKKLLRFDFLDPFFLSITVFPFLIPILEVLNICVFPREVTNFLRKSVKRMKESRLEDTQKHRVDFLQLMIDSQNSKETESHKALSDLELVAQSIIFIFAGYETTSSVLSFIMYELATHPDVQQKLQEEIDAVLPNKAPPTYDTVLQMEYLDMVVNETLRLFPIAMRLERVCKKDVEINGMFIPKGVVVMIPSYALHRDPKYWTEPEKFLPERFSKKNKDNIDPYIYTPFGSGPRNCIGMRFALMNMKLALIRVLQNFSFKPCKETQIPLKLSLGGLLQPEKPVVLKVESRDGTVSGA
Sequence of Cytochrome P450 3A7 (Homo sapiens) (P24462 whole entry, looked up): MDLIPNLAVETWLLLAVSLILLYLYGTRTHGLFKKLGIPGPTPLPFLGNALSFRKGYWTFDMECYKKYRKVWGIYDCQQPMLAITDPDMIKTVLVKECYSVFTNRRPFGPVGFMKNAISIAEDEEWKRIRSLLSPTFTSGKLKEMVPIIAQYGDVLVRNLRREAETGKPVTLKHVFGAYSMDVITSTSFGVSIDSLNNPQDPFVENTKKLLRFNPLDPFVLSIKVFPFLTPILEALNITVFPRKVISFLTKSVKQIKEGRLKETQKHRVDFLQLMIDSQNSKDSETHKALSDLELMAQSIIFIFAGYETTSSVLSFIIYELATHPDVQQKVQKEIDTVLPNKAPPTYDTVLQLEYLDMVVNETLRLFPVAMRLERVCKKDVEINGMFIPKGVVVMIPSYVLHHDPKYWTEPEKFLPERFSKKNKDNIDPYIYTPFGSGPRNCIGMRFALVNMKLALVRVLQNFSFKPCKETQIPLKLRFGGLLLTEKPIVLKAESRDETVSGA

CCCOc1nn(C(=O)NS(=O)(=O)c2ccccc2C(=O)OC)c(=O)n1C
inactive: [1] | [2] | [3] | [4] | [5] | [6] | [7] | [8] | [9] | [10] | [11] | [12] | [13] | [14] | [15] | [16] | [17]

CNC(=O)Oc1cccc2c1OC(C)(C)O2
inactive: [1] | [2] | [3] | [4] | [5] | [6] | [7] | [9] | [10] | [11] | [12] | [13] | [14] | [15] | [17] | [18]

CN(C)[C@@H]1C(=O)C(C(N)=O)=C(O)[C@@]2(O)C(=O)C3=C(O)c4c(O)cccc4[C@@](C)(O)[C@H]3[C@H](O)[C@@H]12
active: [6] 10 µM | [9] 50 µM | [10] 38.6 µM | [18] 50 µM
inactive: [1] | [2] | [3] | [4] | [6] | [7] | [8] | [9] | [10] | [11] | [19] | [12] | [13] | [14] | [15] | [16] | [17] | [18]

CSC1=N[C@@](C)(c2ccccc2)C(=O)N1Nc1ccccc1
inactive: [1] | [2] | [3] | [5] | [12]
active: [4] 25.4 µM | [6] 30.8 µM | [7] 38.1 µM | [20] 33.8 µM | [9] 20.9 µM | [10] 27.1 µM | [11] 67.6 µM | [13] 31.9 µM | [14] 13.1 µM | [15] 25.6 µM | [17] 53.8 µM

CC(C)[C@H](C(=O)O[C@H](C#N)c1cccc(Oc2ccccc2)c1)c1ccc(Cl)cc1
inactive: [1] | [2] | [3] | [5] | [20] | [10] | [12] | [14] | [15] | [16] | [17]
active: [4] 37.3 µM | [6] 20.8 µM | [7] 34.2 µM | [9] 50 µM | [11] 10.5 µM

CC(COc1ccc(Oc2ccccc2)cc1)Oc1ccccn1 (stereo not given)
inactive: [1] | [2] | [3] | [5] | [7] | [19] | [13] | [14] | [15] | [16] | [17] | [18]
active: [4] 13.1 µM | [6] 3.68 µM | [9] 35.7 µM | [10] 12.5 µM | [11] 11.8 µM | [12] 31.5 µM
